GRIN3A LBD mod: modulates the human NR3A ligand-binding domain | NR3A LBD differential scanning fluorimetry, Tm shift; 0% = protein alone, 100% = glycine-bound protein | actives 2.5% (n = 340,000) | Tm shift relative to glycine control, % at 25 µM | AID 1259313;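 active means melting temperature shift of at least 10% of the positive control shift, at one fixed dose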
Mot1-301 SUMO: SUMOylation pathway inhibition by Mot1-301 growth rescue; S. cerevisiae Mot1-301 growth rescue, ATP luminescence, 38.5C; percent above DMSO median, 100 means doubled; actives 1% (n = 320,000); growth rescue, % at 18.8 µM; AID 2716;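 active means every valid replicate shows activation above 250% relative to neutral control wells; inactive means the rest, any valid replicate at or below 250%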;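 further: OY570 slx delta 5 strain wells were the positive control but not used for scaling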
H9c2 protect: protects H9c2 cardiomyocytes from peroxide injury; H2O2 injury protection, ATPLite, 2 h; protection from H2O2 cell death, % at 20 µM; actives 0.63% (n = 360,000); AID 588492;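 active means compounds giving at least 50% protection of heart cells from peroxide-induced death in the single-dose screen, raw or plate-pattern-corrected value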;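 further: 0% = DMSO wells with peroxide and 100% = DMSO wells without peroxide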
AI-2 QS modul: modulates the Vibrio harveyi AI-2 quorum sensing system. AID 2094. Vibrio harveyi JMH597 AI-2 luminescence/OD600 ratio, 9 h; active compounds read low; strain lacks LuxN and CqsS sensors; 0 = neutral-control median. activity change, % at 7.5 µM. actives 0.4% (n = 300,000); in the data active means activity change below about -75%, passing the limit was not always enough;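 further: luminescence divided by OD600 gain over 9 h not by final OD600 alone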
AHR act: activators of human aryl hydrocarbon receptor; activation, % at 5 µM; AHR-responsive luciferase reporter cells, luminescence; actives 2.5% (n = 320,000); AID 2796; in the data active means activation above about 47%;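 further: 0% = vehicle wells and 100% = reference agonist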
NTR1 ag: agonists of human neurotensin receptor NTR1. NTR1-U2OS beta-arrestin-GFP spot imaging, agonist mode. actives 0.17% (n = 330,000). activation, % at 20 µM. P30989;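 active means activation at or above 40% of the spot to cytoplasm intensity ratio, with at least 20 cells analyzed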;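 further: 0% = DMSO without peptide and 100% = 100 nM NTR1 peptide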
An asterisk follows results filed as active. Most compounds without a hit are left out; they make up all but 6.2% or so of the library.

Results for COC(=O)C(Cc1ccc(O)cc1)NC(=O)C(C)NC(=O)c1ccc(C(C)(C)C)cc1 (centres undefined) ?
GRIN3A LBD mod: 1; Mot1-301 SUMO: 244; H9c2 protect: -2; AI-2 QS modul: 1; AHR act: -2; NTR1 ag: 1

What do the screens show for `C=CCN(C(=O)C1CC(=O)N(C2CCCC2)C1)c1nc(-c2ccc(S(C)(=O)=O)cc2)cs1` (centres undefined)?
GRIN3A LBD mod: -2; Mot1-301 SUMO: -2; H9c2 protect: -11; AHR act: 1; NTR1 ag: 7

What do the screens show for `C[C@H]1CN=C(N(C)C)N1CCC1CCCCC1`?
GRIN3A LBD mod: 4; Mot1-301 SUMO: 126; H9c2 protect: -11; AHR act: 3; NTR1 ag: 1

What do the screens show for `Cc1ccc(S(=O)(=O)c2cc3c(=O)n4cccc(C)c4nc3n(Cc3ccncc3)c2=N)cc1`?
GRIN3A LBD mod: 11*; Mot1-301 SUMO: -4; H9c2 protect: 0; AI-2 QS modul: -7; AHR act: 0; NTR1 ag: 4

Results for Cc1ccc(S(=O)(=O)N/N=C2/CC(c3ccccc3)Oc3ccccc32)cc1[N+](=O)[O-] (centres undefined) ?
GRIN3A LBD mod: 25*; Mot1-301 SUMO: -21; H9c2 protect: -14; AI-2 QS modul: 21; AHR act: 32; NTR1 ag: 8

Results for COc1ccccc1C(=O)Nc1cc(C)ccc1NC(=O)c1ccco1 ?
GRIN3A LBD mod: 4; Mot1-301 SUMO: -8; H9c2 protect: 0; AI-2 QS modul: 2; AHR act: 65*; NTR1 ag: 1

Results for NC(=O)N/N=C/c1c(Sc2nnnn2-c2ccccc2)nc2ccccn2c1=O ?
GRIN3A LBD mod: 29*; Mot1-301 SUMO: -10; H9c2 protect: -22; AI-2 QS modul: 9; AHR act: 2; NTR1 ag: 5

How did Cc1ccc(-c2cc(C(=O)N/N=C/c3ccc([N+](=O)[O-])o3)c3ccccc3n2)o1 do in these assays?
GRIN3A LBD mod: -3; Mot1-301 SUMO: -26; H9c2 protect: -20; AI-2 QS modul: 1; NTR1 ag: 0

What do the screens show for `CCN(CC)CCCNC(=O)c1cc(Cl)c(NC(=O)C2=C(C)OCCS2)cc1OC`?
GRIN3A LBD mod: -1; Mot1-301 SUMO: -10; H9c2 protect: 3; AI-2 QS modul: 20; AHR act: 1; NTR1 ag: -1

How did C/C(=N\N1CCN(c2ccccc2)CC1)c1ccc(O)cc1 do in these assays?
GRIN3A LBD mod: 10*; H9c2 protect: -5; AI-2 QS modul: 3; NTR1 ag: 3

Results for CC(C)(C)c1ccc(C(=O)N2CCC2(C)C(=O)NS(=O)(=O)c2ccccc2Cl)cc1 (centres undefined) ?
H9c2 protect: 3

What do the screens show for `COc1cc(-c2cc(NC(C)=O)c3ncc(-c4ccc(F)cc4)n3c2)cc(OC)c1OC`?
H9c2 protect: 54*

Results for OC(CNCc1ccccc1)(c1ccccc1)c1ccccc1 ?
GRIN3A LBD mod: 0; Mot1-301 SUMO: -11; H9c2 protect: -8; AI-2 QS modul: 19; AHR act: 1; NTR1 ag: 0

How did FC(F)Sc1ccc(NC(=S)NC2CCCCC2)cc1 do in these assays?
GRIN3A LBD mod: 15*; Mot1-301 SUMO: 2; H9c2 protect: -15; AI-2 QS modul: -29; AHR act: 7; NTR1 ag: 9

What do the screens show for `CN(C)CCNc1nc(Oc2cccc(F)c2)c2sccc2n1`?
H9c2 protect: 14

Results for COc1c(Br)cc(Br)cc1/C=N/NC(=O)c1cccnc1 ?
GRIN3A LBD mod: -4; Mot1-301 SUMO: -3; H9c2 protect: 11; AI-2 QS modul: 2; NTR1 ag: 2

What do the screens show for `Cc1occc1C(=O)Nc1nnc(-c2cccs2)s1`?
GRIN3A LBD mod: -17; Mot1-301 SUMO: 49; H9c2 protect: -3; AI-2 QS modul: 12; AHR act: 76*; NTR1 ag: 3

How did Cn1nccc1C(=O)N1CCN(c2ncccn2)CC1 do in these assays?
GRIN3A LBD mod: -1; Mot1-301 SUMO: 336*; H9c2 protect: 10; AI-2 QS modul: 7; AHR act: 1; NTR1 ag: 2
